# Where “and” joins values, the source holds several entries; their conditions need not be identical. Identical values can stand only once. Results filed as inconclusive are left out. Entries that show only a call come without a potency. More than one record can exist for a structure, and the calls need not agree. Calls of active or inactive are those of the source. Unless noted, calls come from the whole dose curve; as a rule, active = well fitted curve in the direction sought with a large enough effect in the repeat runs; inconclusive = weak or mixed curves; inactive = no such curve, though single readings can be large; an effect the other way counts as inactive or inconclusive.
# Experiments:
# [1] = qHTS assay to identify small molecule agonists of the estrogen receptor alpha (ER-alpha) signaling pathway in the presence of an antagonist - cell viability counter screen (AID 1259386);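 note: cells exposed to compounds for 22 h at 37 °C before the viability read; nearly all actives have a fitted effect of over 30% in size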; note: potency is the fitted concentration of half-maximal effect
# Outline: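 The test measures whether compounds kill ER-alpha reporter cells (VM7Luc4E2) under antagonist co-treatment (ICI-182,780, 10.0nM). Fluorescence from CellTiter-Fluor is read after a 22hr exposure.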
# [2] = molecular target: Progesterone receptor (Homo sapiens) (UniProt P06401); test: qHTS assay to identify small molecule agonists of the progesterone receptor (PR) signaling pathway (AID 1346784; calls by dose curve; note: nearly all actives have a fitted effect of over 30% in size)
# Outline: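 Agonist qHTS: compounds pinned onto 3,000 PR-UAS-bla HEK 293T cells per well in charcoal-stripped serum medium, 16hr at 37C, then beta-lactamase activity measured by LiveBLAzer FRET fluorescence after 2 hours at room temperature.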
# [3] = molecular target: Progesterone receptor (Homo sapiens) (UniProt P06401); test: qHTS assay to identify small molecule antagonists of the progesterone receptor (PR) signaling pathway (AID 1346795; active = well fitted inhibition curve with a large enough effect in the signal ratio in the repeat runs, not every such curve was filed as active; the % refers to the signal ratio; note: potency is the fitted concentration of half-maximal effect)
# Outline: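 Antagonist mode with agonist R5020 at 1 nM final and 16 hr incubation at 37C. Reporter was beta-lactamase driven by UAS in HEK293T (PR-UAS-bla), 2% charcoal-stripped serum; signal from LiveBLAzer FRET substrate, 2 hr at room temperature.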
# [4] = qHTS assay to identify small molecule antagonists of the progesterone receptor (PR) signaling pathway - cell viability counter screen (AID 1346798); note: nearly all actives have a fitted effect of over 50% in size; note: potency is the fitted concentration of half-maximal effect
# Outline: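 Cytotoxicity read as CellTiter-Glo luminescence (30 min, room temperature) in the same wells as the beta-lactamase readout. HEK293T PR-UAS-bla cells in charcoal-stripped 2% FBS received compound and R5020, then 16 h at 37C, 5% CO2.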
# [5] = qHTS assay to identify small molecule antagonists of the TGF-beta/Smad signaling pathway - cell viability counter screen (AID 1346824); note: nearly all actives have a fitted effect of over 50% in size
# Outline: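 Cytotoxicity counter-screen run in the same wells as the beta-lactamase Smad reporter read: CellTiter-Glo luminescence after 30 min at room temperature. HEK 293T SBE-bla cells had 5 hr compound exposure at 37 C with TGF-beta1 (0.25 ng/mL stock).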
# [6] = qHTS assay to identify small molecule agonists of the TGF-beta/Smad signaling pathway - cell viability counter screen (AID 1346829); note: nearly all actives have a fitted effect of over 45% in size; note: potency is the fitted concentration of half-maximal effect
# Outline: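 SBE-bla HEK 293T cells plated overnight, compound exposure 5 hr at 37 C. Viability read in the same wells by CellTiter-Glo luminescence after 30 min at room temperature, following the beta-lactamase read.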
# [7] = qHTS assay to identify small molecule agonists of the TGF-beta/Smad signaling pathway (AID 1346859; active = well fitted activation curve with a large enough effect in the signal ratio in the repeat runs, not every such curve was filed as active; the % refers to the signal ratio; note: series mostly up to about 77 µM)
# Outline: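 Fluorescence (ex 405 nm; em 460 and 530 nm) was read 2 h after LiveBLAzer FRET substrate at RT. The preceding compound treatment of overnight-plated SBE-bla HEK293T cells lasted 5 h at 37 C.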
# [8] = molecular target: Thyrotropin-releasing hormone receptor (Homo sapiens) (UniProt P34981); test: qHTS assay to identify small molecule antagonists of the thyrotropin-releasing hormone receptor (TRHR) signaling pathway (AID 1346877; active = well fitted inhibition curve with a large enough effect in the repeat runs, not every such curve was filed as active; note: series mostly up to about 51 µM)
# Outline: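 Overnight-plated (18 h, 37 °C) HEK293 cells expressing TRHR were dye-loaded 2 h, treated with compound, then stimulated with TRH at 1 nM final. Fluorescence intensity was captured every second for 3 min.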
# [9] = molecular target: Thyrotropin-releasing hormone receptor (Homo sapiens) (UniProt P34981); test: qHTS assay to identify small molecule agonists of the thyrotropin-releasing hormone receptor (TRHR) signaling pathway (AID 1346891; calls by dose curve; note: series mostly up to about 58 µM)
# Outline: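 Agonist-mode intracellular calcium readout: kinetic fluorescence over 3 min at 1 s intervals after compound addition to TRHR-HEK293 cells (18 h seeded, 2 h dye-loaded at 37 C). Fifteen concentrations, triplicates.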
# [10] = qHTS assay to identify small molecule agonists of the progesterone receptor (PR) signaling pathway - cell viability counter screen (AID 1346799; calls by dose curve; note: nearly all actives have a fitted effect of over 45% in size)
# Outline: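 Cytotoxicity measured by CellTiter-Glo luminescence (30 min, RT) in the same wells as the PR beta-lactamase agonist read. Those HEK293T cells had 16 h compound treatment at 37 C in 2% charcoal-stripped FBS medium.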
# Sequence of Thyrotropin-releasing hormone receptor (Homo sapiens) (P34981 whole entry, looked up): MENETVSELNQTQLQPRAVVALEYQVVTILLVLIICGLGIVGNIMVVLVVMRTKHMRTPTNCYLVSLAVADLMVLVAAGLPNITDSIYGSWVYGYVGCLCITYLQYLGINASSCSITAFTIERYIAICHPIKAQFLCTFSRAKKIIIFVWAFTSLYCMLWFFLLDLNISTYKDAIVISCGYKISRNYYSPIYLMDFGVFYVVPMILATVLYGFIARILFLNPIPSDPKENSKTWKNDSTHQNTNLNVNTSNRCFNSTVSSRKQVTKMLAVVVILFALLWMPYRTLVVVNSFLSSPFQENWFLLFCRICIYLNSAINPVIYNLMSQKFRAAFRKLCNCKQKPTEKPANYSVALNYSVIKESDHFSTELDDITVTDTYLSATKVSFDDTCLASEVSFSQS
# Sequence of Progesterone receptor (Homo sapiens) (P06401 whole entry, looked up): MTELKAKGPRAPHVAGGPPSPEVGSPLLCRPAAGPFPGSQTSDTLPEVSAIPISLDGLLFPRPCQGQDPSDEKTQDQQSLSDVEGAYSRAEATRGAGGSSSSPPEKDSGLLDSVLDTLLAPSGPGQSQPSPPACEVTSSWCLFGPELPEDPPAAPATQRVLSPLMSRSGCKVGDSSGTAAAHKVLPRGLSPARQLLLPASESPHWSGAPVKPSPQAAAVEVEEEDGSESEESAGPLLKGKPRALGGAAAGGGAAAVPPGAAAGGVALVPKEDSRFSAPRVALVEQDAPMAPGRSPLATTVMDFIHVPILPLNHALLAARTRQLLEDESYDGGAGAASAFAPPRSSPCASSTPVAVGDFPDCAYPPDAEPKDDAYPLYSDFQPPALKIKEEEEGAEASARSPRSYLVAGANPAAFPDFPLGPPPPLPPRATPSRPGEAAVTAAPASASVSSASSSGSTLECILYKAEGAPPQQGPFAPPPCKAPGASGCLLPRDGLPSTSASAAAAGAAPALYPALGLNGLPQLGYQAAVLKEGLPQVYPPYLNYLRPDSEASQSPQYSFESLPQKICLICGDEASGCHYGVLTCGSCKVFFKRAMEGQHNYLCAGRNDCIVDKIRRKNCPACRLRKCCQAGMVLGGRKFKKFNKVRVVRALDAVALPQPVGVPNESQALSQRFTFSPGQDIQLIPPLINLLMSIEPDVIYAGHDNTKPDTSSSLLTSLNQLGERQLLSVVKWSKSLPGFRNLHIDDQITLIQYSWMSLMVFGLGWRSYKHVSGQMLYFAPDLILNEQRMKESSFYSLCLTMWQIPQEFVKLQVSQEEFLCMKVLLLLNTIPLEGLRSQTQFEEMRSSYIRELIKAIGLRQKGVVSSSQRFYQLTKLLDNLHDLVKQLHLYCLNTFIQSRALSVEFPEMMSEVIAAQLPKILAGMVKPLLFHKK
Structure (SMILES),Potency [1],Potency [2],Potency [3],Potency [4],Potency [5],Potency [6],outcome [7],outcome [8],Potency [9],Potency [10]
O=c1cc[nH]c(=O)[nH]1,inactive,inactive,inactive,inactive,inactive,inactive,inactive,inactive,inactive,
O=C1CCCCCN1,inactive,inactive,inactive,inactive,inactive,inactive,inactive,,,inactive
CCOC(=O)C(C)(C)Oc1ccc(Cl)cc1,inactive,inactive,inactive,inactive,inactive,inactive,inactive,inactive,inactive,inactive
COc1ccccc1O,inactive,inactive,inactive,inactive,inactive,inactive,inactive,inactive,inactive,inactive
OCCCc1ccccc1,inactive,inactive,inactive,inactive,inactive,inactive,inactive,inactive,inactive,
COc1cc(C=O)ccc1O,inactive,inactive,inactive,inactive,inactive,inactive,inactive,inactive,inactive,inactive
CC(C)(C)NCC(O)c1ccc(O)c(CO)c1 (stereo unspecified),inactive,inactive,inactive,inactive,inactive,inactive,inactive,inactive,inactive,
CC(=O)Oc1ccccc1C(=O)O,inactive,inactive,inactive,inactive,inactive,inactive,inactive,,,
NC(=O)N1c2ccccc2C=Cc2ccccc21,inactive,inactive,inactive,inactive,inactive,inactive,inactive,inactive,inactive,inactive
O=C(O)CCCCC1CCSS1 (stereo unspecified),inactive,inactive,inactive,inactive,inactive,inactive,inactive,inactive,inactive,
NC(=O)N/N=C/c1ccc([N+](=O)[O-])o1,inactive and 61.1 µM (active),inactive,inactive,inactive,inactive,inactive,inactive,inactive,inactive,inactive
O=C(OCc1ccccc1)c1ccccc1,inactive,inactive,inactive,inactive,inactive,inactive,inactive,,,
COc1ccccc1NC(=O)CC(C)=O,inactive,inactive,inactive,inactive,inactive,inactive,inactive,inactive,inactive,inactive
C=C(C)C(N)=O,inactive,inactive,inactive,inactive,inactive,inactive,inactive,inactive,inactive,inactive
O=[N+]([O-])c1ccc(O)cc1,56.6 µM (active) and 43.3 µM (active) and 48.6 µM (active),inactive,inactive,inactive,inactive,inactive,inactive,,,inactive
OC[C@@H](O)[C@@H](O)[C@H](O)[C@H](O)CO,inactive,inactive,inactive,inactive,inactive,inactive,inactive,,,inactive
O=C(O)CN(CC(=O)O)CC(=O)O,inactive,inactive,inactive,inactive,inactive,inactive,inactive,inactive,inactive,inactive
CC1=C(/C=C/C(C)=C/C=C/C(C)=C/C(=O)O)C(C)(C)CCC1,inactive,inactive,inactive,inactive,inactive,inactive,inactive,inactive,inactive,inactive
Cc1ccc(O)c(-n2nc3ccccc3n2)c1,inactive,inactive,48.6 µM (active),inactive,inactive,inactive,inactive,,,inactive
CC(=O)c1ccc(S(=O)(=O)NC(=O)NC2CCCCC2)cc1,inactive,inactive,inactive,inactive,inactive,inactive,inactive,inactive,inactive,inactive
CCCCOC(=O)CCCCCCCCC(=O)OCCCC,inactive,inactive,inactive,inactive,inactive,inactive,inactive,,,inactive

Structure (SMILES),Potency [1],Potency [2],Potency [3],Potency [4],Potency [5],Potency [6],outcome [7],outcome [8],Potency [9],Potency [10]
Cc1cnc(NC(=O)C2=C(O)c3ccccc3S(=O)(=O)N2C)s1,43.4 µM (active) and inactive,inactive,inactive,inactive,,inactive,inactive,inactive,inactive,inactive
CC(C)=CCC/C(C)=C/CO,inactive,inactive,inactive,inactive,inactive,inactive,inactive,,,inactive
CCCCNC(=O)NS(=O)(=O)c1ccc(N)cc1,inactive,inactive,inactive,inactive,inactive,inactive,inactive,inactive,inactive,inactive
CCc1cc(C(N)=S)ccn1,inactive,inactive,inactive,inactive,inactive,inactive,inactive,inactive,inactive,inactive
COC(=O)C1CCC(C(=O)OC)CC1 (stereo unspecified),inactive,inactive,inactive,inactive,inactive,inactive,inactive,inactive,inactive,inactive
C=CC(=O)NC(C)(C)CS(=O)(=O)O,inactive,inactive,inactive,inactive,inactive,inactive,inactive,,,
CCCCCCCCCCCCCCCCCC(=O)OCC(O)CO (stereo unspecified),inactive,inactive,inactive,inactive,inactive,inactive,inactive,inactive,inactive,inactive
CCCCOCCOCCOC(C)=O,inactive,inactive,inactive,inactive,inactive,inactive,inactive,inactive,inactive,inactive
CCCCC/C(C=O)=C\c1ccccc1,inactive,inactive,inactive,inactive,inactive,inactive,inactive,,,inactive
Cc1c(N(C)C)c(=O)n(-c2ccccc2)n1C,,inactive,inactive,inactive,inactive,inactive,inactive,,,inactive
C#C[C@]1(O)CC[C@H]2[C@@H]3CCC4=CC(=O)CC[C@@H]4[C@H]3CC[C@@]21CC,inactive,,inactive,inactive,inactive,inactive,inactive,,,
CC(C)(C)CC(C)(C)c1ccc(O)c(-n2nc3ccccc3n2)c1,inactive,inactive,inactive,49.2 µM (active),,44.3 µM (active) and inactive,inactive,inactive,inactive,
Cc1cccc(Nc2cc(Cl)nc(SCC(=O)O)n2)c1C,inactive,inactive,,inactive,inactive,inactive,inactive,inactive,inactive,inactive
CC(C)Cc1ccc(C(C)C(=O)O)cc1 (stereo unspecified),inactive,inactive,inactive,inactive,,inactive,inactive,inactive,inactive,
COC1=CC(=O)C[C@@H](C)[C@]12Oc1c(Cl)c(OC)cc(OC)c1C2=O,inactive,inactive,27.1 µM (active) and 30.6 µM (active),inactive,inactive,inactive,inactive,inactive,inactive,
Nc1cccc(N)c1,inactive,,,inactive,inactive,inactive,inactive,inactive,inactive,inactive
COc1ccc(C(=O)c2ccccc2)c(O)c1,,inactive,30.1 µM (active),inactive,inactive,inactive,inactive,inactive,inactive,inactive
NC(=O)NO,,inactive,inactive,inactive,inactive,inactive,inactive,inactive,inactive,inactive
CCN1CCCC1=O,inactive,,,inactive,inactive,inactive,inactive,inactive,inactive,inactive
CN/C(=C\[N+](=O)[O-])NCCSCc1ccc(CN(C)C)o1,inactive,inactive,inactive,inactive,inactive,inactive,inactive,inactive,inactive,
CN(C)Cc1cc(CN(C)C)c(O)c(CN(C)C)c1,inactive,inactive,inactive,inactive,inactive,inactive,inactive,inactive,inactive,
